# Source: article PMC7862700, “An all-to-all approach to the identification of sequence-specific readers for epigenetic DNA modifications on cytosine”
# Key:
# Assay in all cases: DAPPL (digital affinity profiling via proximity ligation, sequencing); 10 mM Tris-HCl pH 7.5, 50 mM NaCl, 1 mM DTT, 4% glycerol, room temperature, 30 min; GST-TFs on glutathione beads, 16-mer random dsDNA library, 0.1% formaldehyde crosslink after washing; high values mean tight binding
# Conditions in all cases: protein: recombinant; tags: N-terminal GST; dsDNA, one strand shown
# FLI1 = molecular target: T1, FLI1 (Homo sapiens, UniProt Q01543 1-452)
# T1 sequence: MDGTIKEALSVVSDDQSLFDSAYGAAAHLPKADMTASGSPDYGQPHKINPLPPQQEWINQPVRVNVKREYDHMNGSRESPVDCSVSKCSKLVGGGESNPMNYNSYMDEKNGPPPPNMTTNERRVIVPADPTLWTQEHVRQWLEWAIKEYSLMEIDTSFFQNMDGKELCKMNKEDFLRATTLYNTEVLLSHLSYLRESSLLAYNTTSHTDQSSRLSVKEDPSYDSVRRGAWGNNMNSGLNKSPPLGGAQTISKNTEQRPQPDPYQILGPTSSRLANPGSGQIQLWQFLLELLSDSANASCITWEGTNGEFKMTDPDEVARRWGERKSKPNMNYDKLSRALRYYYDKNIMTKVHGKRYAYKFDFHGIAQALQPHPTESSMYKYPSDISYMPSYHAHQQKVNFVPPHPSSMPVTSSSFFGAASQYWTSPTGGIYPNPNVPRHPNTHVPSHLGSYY
# Method in brief: (§1)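 After expression in yeast as GST fusions, human transcription factors were bound to glutathione beads, DNA-barcoded and mixed with a tag-only sample. The pools were incubated with 200 nmole of a 16-mer random double-stranded DNA library in Tris/NaCl/DTT/glycerol buffer (30 min, room temperature), washed and crosslinked with 0.1% formaldehyde. Proximity ligation with BsaI/T4 ligase ran for 1 h at 37 °C, before PCR amplification and sequencing on an Illumina NextSeq500. Binding signal is a hexamer's read frequency for a factor divided by its frequency for the tag-only sample.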
# ELK1 = molecular target: T2, ELK1 (Homo sapiens, UniProt P19419 1-428)
# T2 sequence: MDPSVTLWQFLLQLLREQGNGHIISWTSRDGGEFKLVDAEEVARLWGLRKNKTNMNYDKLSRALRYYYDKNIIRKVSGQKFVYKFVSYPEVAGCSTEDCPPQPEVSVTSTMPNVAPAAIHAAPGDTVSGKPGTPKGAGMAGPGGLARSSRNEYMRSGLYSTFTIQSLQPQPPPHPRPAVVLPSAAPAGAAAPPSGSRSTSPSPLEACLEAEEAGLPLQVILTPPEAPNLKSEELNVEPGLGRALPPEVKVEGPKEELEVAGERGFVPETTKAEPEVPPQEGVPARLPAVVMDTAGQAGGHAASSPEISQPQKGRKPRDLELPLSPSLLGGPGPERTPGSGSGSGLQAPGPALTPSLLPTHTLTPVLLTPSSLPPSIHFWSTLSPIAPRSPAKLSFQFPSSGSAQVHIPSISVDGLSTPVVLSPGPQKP
# Method in brief: as §1
# GABPA = molecular target: T3, GABPA (Homo sapiens, UniProt Q06546 1-454)
# T3 sequence: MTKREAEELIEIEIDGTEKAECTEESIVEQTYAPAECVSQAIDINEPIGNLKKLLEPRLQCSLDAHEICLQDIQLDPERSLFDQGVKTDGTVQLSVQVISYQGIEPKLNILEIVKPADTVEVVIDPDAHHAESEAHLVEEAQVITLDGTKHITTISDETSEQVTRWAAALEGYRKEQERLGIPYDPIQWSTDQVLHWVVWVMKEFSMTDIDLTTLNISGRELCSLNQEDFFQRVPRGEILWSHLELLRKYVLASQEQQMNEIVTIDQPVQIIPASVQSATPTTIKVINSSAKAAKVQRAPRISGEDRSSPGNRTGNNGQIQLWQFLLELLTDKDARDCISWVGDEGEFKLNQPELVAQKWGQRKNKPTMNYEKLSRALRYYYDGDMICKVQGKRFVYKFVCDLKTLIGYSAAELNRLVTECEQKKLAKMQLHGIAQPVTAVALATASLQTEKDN
# Method in brief: as §1
# ERG = molecular target: T4, ERG (Homo sapiens, UniProt P11308 1-479)
# T4 sequence: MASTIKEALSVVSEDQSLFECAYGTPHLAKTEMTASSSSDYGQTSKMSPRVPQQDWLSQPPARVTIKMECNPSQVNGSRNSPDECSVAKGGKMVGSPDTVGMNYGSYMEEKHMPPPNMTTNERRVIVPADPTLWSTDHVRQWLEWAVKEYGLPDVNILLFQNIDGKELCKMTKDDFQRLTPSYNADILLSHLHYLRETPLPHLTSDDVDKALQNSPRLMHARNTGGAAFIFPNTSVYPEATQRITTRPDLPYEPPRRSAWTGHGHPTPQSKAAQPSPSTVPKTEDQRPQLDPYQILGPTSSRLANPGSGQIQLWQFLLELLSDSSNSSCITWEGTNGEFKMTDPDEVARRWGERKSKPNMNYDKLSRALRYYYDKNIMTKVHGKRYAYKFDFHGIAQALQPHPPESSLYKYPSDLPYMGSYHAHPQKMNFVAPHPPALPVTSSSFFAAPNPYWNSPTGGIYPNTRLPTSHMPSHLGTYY
# Method in brief: as §1
# ELF1 = ELF1 (Homo sapiens, UniProt P32519 1-619)
# Chain of ELF1 (P32519 whole entry): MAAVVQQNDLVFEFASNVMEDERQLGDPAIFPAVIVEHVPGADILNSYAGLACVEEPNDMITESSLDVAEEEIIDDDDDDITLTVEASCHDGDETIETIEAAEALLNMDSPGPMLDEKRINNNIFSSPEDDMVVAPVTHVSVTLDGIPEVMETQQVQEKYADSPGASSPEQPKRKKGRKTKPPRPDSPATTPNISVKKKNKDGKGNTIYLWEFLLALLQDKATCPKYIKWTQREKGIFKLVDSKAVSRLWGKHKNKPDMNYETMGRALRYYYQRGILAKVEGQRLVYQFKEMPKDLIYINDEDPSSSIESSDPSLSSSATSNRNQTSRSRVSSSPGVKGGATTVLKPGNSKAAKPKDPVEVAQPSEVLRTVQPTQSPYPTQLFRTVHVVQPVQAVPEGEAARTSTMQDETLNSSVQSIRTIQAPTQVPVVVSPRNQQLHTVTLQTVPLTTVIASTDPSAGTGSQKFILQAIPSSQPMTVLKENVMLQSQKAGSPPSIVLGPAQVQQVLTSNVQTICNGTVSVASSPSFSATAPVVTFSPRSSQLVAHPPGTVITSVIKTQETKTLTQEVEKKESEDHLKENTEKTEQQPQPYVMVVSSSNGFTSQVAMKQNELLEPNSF
# Method in brief: as §1
# EHF = molecular target: T5, EHF (Homo sapiens, UniProt Q9NZC4 1-300)
# T5 sequence: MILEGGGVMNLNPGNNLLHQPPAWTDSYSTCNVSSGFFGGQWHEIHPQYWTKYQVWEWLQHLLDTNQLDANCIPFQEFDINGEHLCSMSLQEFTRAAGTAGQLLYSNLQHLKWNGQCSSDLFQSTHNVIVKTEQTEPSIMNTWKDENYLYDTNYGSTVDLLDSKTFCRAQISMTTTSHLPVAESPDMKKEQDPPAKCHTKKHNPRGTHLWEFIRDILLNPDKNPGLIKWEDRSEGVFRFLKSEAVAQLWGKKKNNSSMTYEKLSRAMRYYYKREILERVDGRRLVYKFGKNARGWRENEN
# Method in brief: as §1
# SPI1 = SPI1 (Homo sapiens, UniProt P17947 1-270)
# Method in brief: as §1
# SPIB = SPIB (Homo sapiens, UniProt Q01892 1-262)
# Chain of SPIB (Q01892 whole entry): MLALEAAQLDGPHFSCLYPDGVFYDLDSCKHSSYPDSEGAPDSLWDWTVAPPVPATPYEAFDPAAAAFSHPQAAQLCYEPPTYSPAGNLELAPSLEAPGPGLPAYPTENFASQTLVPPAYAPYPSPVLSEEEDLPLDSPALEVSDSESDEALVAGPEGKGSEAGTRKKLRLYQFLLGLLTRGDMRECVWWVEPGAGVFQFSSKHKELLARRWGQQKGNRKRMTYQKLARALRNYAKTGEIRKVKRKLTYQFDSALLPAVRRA
# Method in brief: as §1
# ELK3 = molecular target: T6, ELK3 (Homo sapiens, UniProt P41970 1-407)
# T6 sequence: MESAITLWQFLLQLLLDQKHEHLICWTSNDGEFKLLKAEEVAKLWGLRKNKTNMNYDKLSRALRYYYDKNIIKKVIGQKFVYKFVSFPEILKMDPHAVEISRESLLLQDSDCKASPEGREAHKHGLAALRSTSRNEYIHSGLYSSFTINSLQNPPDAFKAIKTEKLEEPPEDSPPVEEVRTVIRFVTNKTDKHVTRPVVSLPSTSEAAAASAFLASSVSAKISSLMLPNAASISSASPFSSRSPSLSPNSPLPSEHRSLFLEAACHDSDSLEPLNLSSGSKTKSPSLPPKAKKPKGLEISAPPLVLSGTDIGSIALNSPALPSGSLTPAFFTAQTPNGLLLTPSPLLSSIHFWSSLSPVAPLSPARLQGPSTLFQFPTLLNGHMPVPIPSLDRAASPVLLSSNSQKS
# Method in brief: as §1
sequence,measurement,setting,value
ATTATC,binding signal,FLI1,"1.35 fold enrichment (6-mer frequency, TF over GST control)"
same,binding signal,ELK1,"1.35 fold enrichment (6-mer frequency, TF over GST control)"
same,binding signal,GABPA,"1.34 fold enrichment (6-mer frequency, TF over GST control)"
same,binding signal,ERG,"1.32 fold enrichment (6-mer frequency, TF over GST control)"
same,binding signal,ELF1,"1.29 fold enrichment (6-mer frequency, TF over GST control)"
same,binding signal,EHF,"1.28 fold enrichment (6-mer frequency, TF over GST control)"
same,binding signal,SPI1,"1.35 fold enrichment (6-mer frequency, TF over GST control)"
same,binding signal,SPIB,"1.27 fold enrichment (6-mer frequency, TF over GST control)"
same,binding signal,ELK3,"1.32 fold enrichment (6-mer frequency, TF over GST control)"
